The list is not random: actives were taken first. Their share in the collection is about 3.5%.
MITF inh – MITF inhibitors, primary screen, biochemical, AlphaScreen, human; Microphthalmia-associated transcription factor (Homo sapiens), O75030; AlphaScreen MITF homodimerization, bead proximity signal; inhibition, % at 2.6 µM; actives 0.91% (n = 650,000); AID 1259374, 2018; in the data active means inhibition above about 50%;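 further: 0% = vehicle wells with protein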
GPR151 ag – activators of human GPR151, primary screen, cell-based, PathHunter beta-arrestin, luminescence | G-protein coupled receptor 151 (Homo sapiens), Q8TDV0 | PathHunter beta-arrestin GPR151 cells | activation, % at 11.2 µM | actives 1% (n = 650,000) | AID 1508602, 2020; in the data active means activation above about 4.9%;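 further: 0% = median of compound wells and 100% = cells with positive control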
FBW7 act – FBW7 E3 ligase activators, primary screen, biochemical, AlphaScreen, human; F-box/WD repeat-containing protein 7 (Homo sapiens), Q969H0; normalized activity (activation), % at 26.1 µM; AlphaScreen FBW7–phospho-cyclin E peptide binding, activator screen; actives 0.13% (n = 650,000); in the data active means normalized activity above about 1.9%;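 further: purified mutant Fbw7 with reduced substrate affinity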
Target sequence (Q969H0 whole entry, looked up): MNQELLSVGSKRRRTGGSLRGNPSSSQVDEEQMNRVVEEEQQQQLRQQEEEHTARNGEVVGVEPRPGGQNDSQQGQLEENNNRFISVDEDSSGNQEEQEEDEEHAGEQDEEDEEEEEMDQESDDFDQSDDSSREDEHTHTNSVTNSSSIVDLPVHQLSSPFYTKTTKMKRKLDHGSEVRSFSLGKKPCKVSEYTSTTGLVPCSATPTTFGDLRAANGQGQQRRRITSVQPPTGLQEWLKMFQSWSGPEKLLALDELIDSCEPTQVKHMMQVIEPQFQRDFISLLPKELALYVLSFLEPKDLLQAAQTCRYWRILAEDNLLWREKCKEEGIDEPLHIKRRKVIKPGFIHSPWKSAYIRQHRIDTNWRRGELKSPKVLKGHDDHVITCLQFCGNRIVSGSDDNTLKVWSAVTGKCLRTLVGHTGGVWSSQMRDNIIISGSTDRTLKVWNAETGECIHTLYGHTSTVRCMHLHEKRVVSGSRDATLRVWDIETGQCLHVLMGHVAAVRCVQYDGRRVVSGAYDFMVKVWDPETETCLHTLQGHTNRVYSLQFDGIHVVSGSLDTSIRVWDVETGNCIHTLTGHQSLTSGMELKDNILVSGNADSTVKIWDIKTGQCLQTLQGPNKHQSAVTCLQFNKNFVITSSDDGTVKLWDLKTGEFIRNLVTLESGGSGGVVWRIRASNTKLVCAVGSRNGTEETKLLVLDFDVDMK
TEAD-YAP block – TEAD-YAP interaction inhibition, primary screen, TEAD-YAP interaction inhibitor project, luminescence, HEK-TIYL cells | TEAD-Gal4/YAP UAS-luciferase luminescence | inhibition, % at 9.12 µM | actives 1.4% (n = 640,000); in the data active means inhibition above about 32%;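 further: 0% = median of test compound wells and 100% = reference inhibitor wells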
Active calls of the source: *.

SMILES | MITF inh | GPR151 ag | FBW7 act | TEAD-YAP block
COc1ccccc1-n1cc(CN2CCN3C(=O)[C@H](CO)NC(=O)[C@H]3C2)cn1 | 16 | 0 | 0 | 7
CCOc1ccc2nc(SCCC(=O)Nc3ccccc3)sc2c1 | -4 | 1 | 0 | 36*
Cc1ccc(NS(=O)(=O)CCOc2ccccc2)cc1F | 3 | -2 | 1 | 39*
COc1ccc(C2CC(=O)C3=C(C2)NC(C)=C(C(=O)OC2CCCC2)C3c2cccc(C)c2)cc1OC (stereo not given) | -34 | 0 | 0 | 47*
CCOC(=O)c1c(NC(=O)CSc2n[nH]c(-c3ccccc3)n2)sc(C(C)=O)c1C | 6 | 2 | 0 | 4
O=C(c1cc2c(ccc3ccccc32)oc1=O)N1CCOCC1 | -6 | 0 | 0 | -29
CSc1cccc(C(=O)Nc2nc3c(s2)CCCC3)c1 | 5 | 0 | 0 | -75
O=C(Cc1cccs1)Nc1noc2ccccc12 | 6 | -1 | 1 | -2
COC(=O)N1c2ccccc2C=CC1C#N (stereo not given) | 0 | 1 | 0 | -4
O=C(CSc1nc2ccsc2c(=O)n1-c1ccc(F)cc1)Nc1ccccc1Cl | 9 | 0 | 1 | 33*
COc1cc(Nc2ccnc(N3CCN(c4ccccn4)CC3)n2)cc(OC)c1OC | 11 | 0 | 0 | 36*
Cc1ccc(CCn2c(C)c(C)c3ccccc32)cn1 | 9 | 3 | 1 | -3
O=c1c(O)c(-c2ccc(O)c(O)c2)oc2cc(O)ccc12 | 23 | -2 | 0 | -24
O=C(Nc1nc(-c2cc(Cl)sc2Cl)cs1)c1ccc([N+](=O)[O-])s1 | 0 | -1 | 0 | 67*
CNC(=O)c1ccnc(Nc2cc(Nc3ccccc3C(=O)NC)c(C(F)(F)F)cn2)c1 | 1 | -1 | 0 | 85*
CC(C)NC(=O)N1CCC(c2nnc(C3CC3)s2)CC1 | 12 | -1 | 2.1* | 4
COc1ccc(C2(C(=O)N3CCC(Nc4nc5c(c(=O)[nH]4)CCC5)CC3)CC2)cc1 | -2 | 0 | 1.9* | 1
COc1cccc2cc(-c3nc4ccccc4s3)c(=O)oc12 | 5 | -2 | 0 | 72*
CCOc1ccc2ccccc2c1/C=C1/C(=O)NC(=S)N(Cc2ccco2)C1=O | 77* | -1 | -1 | -18
COc1cccc(C(=O)Nc2nc3c(s2)CCC3)c1OC | -4 | -9 | 0 | 62*
COc1ccccc1NC(=O)c1cnc(Nc2ccccc2OC)c2ccccc12 | -5 | 1 | 1 | 45*
CC(C)(C)c1ccc(OCCSc2nc3ccccc3n2CC(N)=O)cc1 | -2 | 0 | 0 | 48*
COc1cccc(CNC(=O)c2oc(=O)c3ccccc3c2-c2ccccc2)c1 | 11 | 1 | 0 | -3
Cc1ccc(C)c(-c2csc(NC(=O)c3cc([N+](=O)[O-])ccc3Cl)n2)c1 | 10 | -1 | 0 | 53*
CC12C(=O)N(c3ccc(Cl)c(Cl)c3)C(=O)C1C1C=CC2C1 (stereo not given) | 8 | 1 | 0 | 1
SMILES | MITF inh | GPR151 ag | FBW7 act | TEAD-YAP block
CN(C)c1ncn(-c2ccc(Nc3nccc(-c4cncc(N5CCOCC5)c4)n3)cc2)n1 | -5 | 0 | 0 | 63*
CC(=O)C1=C(c2ccc(C3CCCCC3)cc2)N(C(C)=O)n2cnnc2S1 | -5 | 2 | 0 | 74*
CCN(CC(=O)O)S(=O)(=O)c1cc(Cl)ccc1Cl | 14 | 0 | 0 | 2
Cc1ccc(-n2ncc3c(N4CCOCC4)ncnc32)cc1C | 10 | -7 | 0 | 79*
CCOc1ccccc1Nc1nnc(SCc2nc3ccccc3c(=O)[nH]2)s1 | 4 | -1 | 0 | -9
O=c1[nH]c(=O)c2nc3ccc(Cl)cc3nc2[nH]1 | 1 | 5 | 0 | 2
Cc1ccc(C)c(Cc2c(C)nc3nc(SCc4c(F)cccc4Cl)nn3c2C)c1 | 1 | 1 | 0 | 3
CS(=O)(=O)Cc1cccc(-c2ccnc(Nc3ccc(-n4ccnn4)cc3)n2)c1 | -9 | 0 | 0 | 41*
COc1ccc(C2CC(=O)C3=C(C2)NC(C)=C(C(=O)OC2CCCC2)C3c2cccc([N+](=O)[O-])c2)cc1OC (stereo not given) | 14 | 1 | 0 | 42*
CCOC(=O)c1c(NC(=O)C(C)Sc2nnc(CNC(=O)c3ccccc3C(F)(F)F)n2C)sc2c1CCCCC2 (stereo not given) | 4 | 1 | 0 | -2
CNC(=O)c1ccccc1Nc1cc(Nc2cccc(C)n2)ncc1C(F)(F)F | 2 | 0 | 0 | 82*
CCOc1ccc(N(C(C)C(=O)Nc2ccccc2C(=O)OC)S(C)(=O)=O)cc1 (stereo not given) | -10 | -1 | 0 | 35*
Cc1cc(CC2(C)C(=O)Nc3c(-c4ccco4)cccc32)no1 (stereo not given) | 15 | 0 | 0 | 5
COc1ccc(OCC(=O)Nc2nccs2)cc1 | 2 | -7 | 0 | 68*
O=C(Nc1cccnc1)C(=O)Nc1ccc2c(c1)OCCO2 | 22 | -6 | 0 | 59*
C(=C\c1ccc2ccccc2n1)/c1cccnc1 | -30 | -8 | -1 | 77*
Cc1ccc2c(C)nc(N3CCCC(NCC4COc5ccccc5O4)CC3)nc2c1 (stereo not given) | 5 | 0 | 1.9* | -18
O=C1C(=C2SCCS2)CC/C1=C\c1ccco1 | 91* | 3 | -1 | 18
CCOc1cccc(/C=N/NC(=O)c2ccccc2O)c1O | 41 | -8 | -1 | 88*
O=C(COC(=O)c1ccc(O)cc1O)NCCN1C(=O)CSC1=O | 1 | -1 | 0 | -2
NC(=S)N/N=C/c1c2ccccc2cc2ccccc12 | 4 | -1 | 1 | 13
Cc1ccc(NC(=O)O/N=C/c2ccccc2)cc1 | -5 | 0 | 0 | -59
CN1CCN(C(=O)Nc2ccncc2)CC1 | -1 | 0 | 1 | 2

Screening data from PubChem BioAssay.
